Where “and” joins values, the source holds several entries; their conditions need not be identical. Equal entries are not always repeated. About 5,500 (1.6%) of roughly 350,000 compounds were called active.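 The calls were made as follows: active = significant combined selectivity score with lowered wild-type GFP, culture density cut under 30%, mutant RFP and density less affected; inactive = any of these conditions unmet.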 For the sample, actives were picked, then their nearest neighbours and some compounds at random.
Experiment: GFP drop in mixed WT/humanized-ribosome E. coli culture – GFP/RFP fluorescence, OD600, single point, bacterial rRNA inhibitor project, primary screen (AID 720706)
Conditions: E. coli WT GFP vs humanized-ribosome RFP mutants, 24 h; GFP signal change (wild-type ribosome): stronger effect = lower value, DMSO median 0, no signal -100; OD600 change: measured here: OD600 growth, DMSO median 0, no signal -100; RFP signal change: measured here: RFP humanized mutant strains, DMSO median 0, no signal -100, concentration not given here

Row | Structure (SMILES) | GFP signal change (wild-type ribosome) | OD600 change | RFP signal change
1 | CC(C)CNS(=O)(=O)c1ccc(CCC(=O)NCc2ccc(Cl)cc2)cc1 | 10.8% (inactive) | 11.2% | -2.51%
2 | COc1ccc(NC(=O)Nc2ccc3c(c2)C(=O)N([C@@H](C)CO)C[C@@H](C)[C@@H](CN(C)Cc2ccncc2)OCCCC[C@@H](C)O3)cc1 | -3.01% (inactive) | -5.38% | 9.15%
3 | COc1ccc(S(=O)(=O)NC(C)C(=O)NCc2ccncc2)cc1Cl (stereo not given) | 2.54% (inactive) | 0.925% | -2.25%
4 | Cc1ccc(C)c(NC(=O)c2cc(-c3cc(C)cc(C)c3O)n[nH]2)c1 | -26.5% (active) | -6.64% | -4.96%
5 | C[C@H](CO)N1C[C@H](C)[C@@H](CN(C)S(=O)(=O)c2ccc(Cl)cc2)Oc2ccc(NS(=O)(=O)c3cccs3)cc2CC1=O | -3.83% (inactive) | -15.4% | 2.4%
6 | COc1ccc(C#Cc2ccc([C@@H]3[C@H](CO)N4C(=O)CN(C(C)=O)C[C@@H]34)cc2)cc1 | -2.96% (inactive) | -13.2% | -2.12%
7 | COc1ccc2c3c(n(C)c2c1)[C@@H](CO)N(C)CC31CN(S(=O)(=O)c2cccs2)C1 | 0.733% (inactive) | -9.82% | -0.435%
8 | COc1cccc(S(=O)(=O)N2[C@@H]3CNC[C@H]2C3c2ccc(-c3ccccc3OC)cc2)c1 (stereo not given in full) | -57.9% (inactive) and 6.81% (inactive) | -76.9% and 4.62% | -12.3% and 0.158%
9 | COc1ccc(C(=O)NC2CCN(C(=O)Nc3ccc(F)cc3)CC2)cc1 | 3.88% (inactive) | 11.7% | -0.144%
10 | CCn1c(O)c(N=NC(=O)c2cccc(S(=O)(=O)N3CCCCC3)c2)c2ccccc21 | -23.6% (active) | -16.1% | -4.79%
11 | CC(C)(C)OC(=O)N1CCC(NC(=O)c2[nH]cnc2C(=O)N[C@@H](Cc2ccccc2)C(=O)OCc2ccccc2)CC1 | 12.4% (inactive) | -1.46% | 0.755%
12 | COc1ccc(CCNc2cc(N3CCN(C(=O)c4ccccc4OC)CC3)ccc2[N+](=O)[O-])cc1OC | 2.05% (inactive) | -0.295% | 6.64%
13 | CC1CCN(C(=S)c2ccc(-c3ccc(Cl)cc3Cl)o2)CC1 | -16.5% (inactive) | -16.4% | -6.12%
14 | COc1cccc(-c2ccc3c(c2)[C@@H]2[C@@H](CCN2C(=O)CN2CCOCC2)[C@H](CO)N3)c1 | -1.73% (inactive) | 12.1% | -1.6%
15 | COCC(=O)N1CCC2(CC1)CN(Cc1ccccc1Cl)[C@H](CO)c1c2c2ccc(OC)cc2n1C | 5.11% (inactive) | -2.87% | 0.0355%
16 | CN1c2ccc(-c3ccc(C#N)cc3)cc2[C@@H]2[C@@H](CCN2C(=O)C2CCCCC2)[C@H]1CO | -6.99% (inactive) | -10.9% | 6.2%
17 | CCCNC(=O)N(C)C[C@@H]1Oc2ncc(-c3cccc(C#N)c3)cc2C(=O)N([C@@H](C)CO)C[C@@H]1C | 5.65% (inactive) | 14.1% | -4.23%
18 | CC(C)(C)n1ncc2c(=O)n(Cc3ccc(Cl)cc3)cnc21 | 1.17% (inactive) | 1.78% | -4.59%
19 | COc1ccc(S(=O)(=O)N2CCCCCC2)cc1C(=O)N(C)Cc1cccc(OC)c1OC | -11.5% (inactive) | -16.8% | 3.6%
20 | C=CCOc1ccc(/C=C2\SC(=S)N(CCC(=O)O)C2=O)cc1 | -32.4% (active) | -18.9% | -4.79%

Row | Structure (SMILES) | GFP signal change (wild-type ribosome) | OD600 change | RFP signal change
21 | COc1ccc2oc(=O)cc(CN3CCOCC3)c2c1 | 18.2% (inactive) | 14.8% | 0.523%
22 | COc1ccc(CN(C)C[C@H]2OCc3cn(nn3)CCCC(=O)N([C@@H](C)CO)C[C@@H]2C)cc1 | -0.663% (inactive) | 4.94% | -1.83%
23 | Cc1ccc(S(=O)(=O)N2CCN(C(=O)c3cccs3)CC2)cc1 | 0.592% (inactive) | -2.53% | -0.742%
24 | CCC(=O)Nc1ccc2c(c1)C(=O)N(C)[C@@H]1CC[C@H](CC(=O)NCCc3ccncc3)O[C@@H]1CO2 | 2.16% (inactive) | 15.1% | -1.34%
25 | O=c1oc(-c2ccccc2NS(=O)(=O)c2ccc(Cl)cc2)nc2ccccc12 | -33.6% (active) | -24.4% | 0.207%
26 | CO[C@@H]1CN(C)C(=O)c2ccc(NS(=O)(=O)c3ccc(Cl)cc3)cc2OC[C@@H](C)N(C)C[C@@H]1C | -0.718% (inactive) | 1.84% | -0.00025%
27 | Cc1ccc(S(=O)(=O)N(C)C[C@@H]2OCCCC[C@@H](C)Oc3ccc(NC(=O)C4CCCCC4)cc3C(=O)N([C@H](C)CO)C[C@H]2C)cc1 | -2.75% (inactive) | -2.24% | 1.84%
28 | CC(C)NC(=O)N(C)C[C@@H]1OCc2ccccc2-c2c(n(C)c3ccccc23)C(=O)N([C@@H](C)CO)C[C@H]1C | 1.88% (inactive) | -5.55% | -8.97%
29 | O=C(Nc1ccc(C(F)(F)F)cc1)c1cccc(-n2cnnn2)c1 | -24.6% (active) | -17.2% | -9.02%
30 | COc1cccc(S(=O)(=O)N2CC3(CCN(C)CC3)c3c(n(C)c4cc(OC)ccc34)[C@H]2CO)c1 | -0.483% (inactive) | -1.36% | 0.12%
31 | CCOC(=O)C1=C(c2ccccc2)NC(=S)NC1c1ccc(Cl)cc1 (stereo not given) | -8.35% (inactive) | -7.99% | -0.819%
32 | COc1ccc(CN2CCN(Cc3ccc(OC)c(OC)c3OC)CC2)cc1 | 13.2% (inactive) | 19.1% | -0.244%
33 | COc1ccc(NC(=O)N2C[C@H](O)COC[C@@H]3O[C@@H](CC(=O)NCc4ccccc4OC)CC[C@H]32)cc1 | -1.91% (inactive) | -2.52% | -1.31%
34 | COc1ccc(CCNC(=O)CN(c2ccccc2)S(C)(=O)=O)cc1 | 4.81% (inactive) | 11.8% | 2.52%
35 | Cc1c(C(=O)NCC(c2ccco2)N2CCCC2)oc2ccc(Cl)cc12 (stereo not given) | -0.887% (inactive) | -24.2% | 6.54%
36 | CCn1c(SCC(=O)Nc2cc(C)c(Cl)cc2OC)nnc1-c1ccco1 | -38.4% (inactive) | -53.5% | -9.88%
37 | O=C(NCCc1ccccc1)c1cccc(NC(=O)c2ccccc2)c1 | -23.9% (active) | -10% | 0.86%
38 | COc1ccc2c3c(n(C)c2c1)[C@H](CO)N(S(=O)(=O)c1ccc(C)cc1)CC31CCN(C(=O)c2ccccn2)CC1 | -3.17% (inactive) | -3.75% | 3.99%
39 | C[C@@H]1CN([C@@H](C)CO)C(=O)c2cc(NC(=O)CCCN(C)C)ccc2O[C@@H](C)CCCCO[C@H]1CN(C)C(=O)Nc1cccc2ccccc12 | -3.48% (inactive) | -7.41% | 4.52%
40 | Cc1cccc(C)c1N1C(=O)CN(Cc2ccccc2)C1=S | -22.1% (active) | -16.8% | -3.28%

Source: PubChem BioAssay AID720706 (Broad Institute, 2013)
